Reference: PubChem BioAssay (NCI)
The panel holds about 83,000 compounds, 20% with a hit somewhere; the sample as a whole holds those more often.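 Single-dose data. Exposure time 48 hours. Values below 10 considered active.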 Active and inactive are the calls of the source.

Tests used:
Test in all cases: NCI-60 one-dose screen, 48 h (100 = growth as untreated, 0 = no growth, -100 = all killed)
[1] = system: DU-145 prostate; settings: 10 µM unless noted
[2] = system: K-562 leukemia; settings: 10 µM unless noted
[3] = system: MALME-3M melanoma; settings: 10 µM unless noted
[4] = system: MDA-MB-231 breast; settings: 10 µM unless noted
[5] = system: RXF 393 renal; settings: 10 µM unless noted
[6] = system: SF-268 CNS; settings: 10 µM unless noted
[7] = system: SF-295 CNS; settings: 10 µM unless noted
[8] = system: SF-539 CNS; settings: 10 µM unless noted
[9] = system: UACC-257 melanoma; settings: 10 µM unless noted
[10] = system: M14 melanoma; settings: 10 µM unless noted
[11] = system: HCT-15 colon; settings: 10 µM unless noted
[12] = system: HT29 colon; settings: 10 µM unless noted
[13] = system: SNB-75 CNS; settings: 10 µM unless noted
[14] = system: SNB-19 CNS; settings: 10 µM unless noted
[15] = system: U251 CNS; settings: 10 µM unless noted
[16] = system: PC-3 prostate; settings: 10 µM unless noted
[17] = system: SK-MEL-5 melanoma; settings: 10 µM unless noted
[18] = system: UACC-62 melanoma; settings: 10 µM unless noted
[19] = system: SK-MEL-28 melanoma; settings: 10 µM unless noted
[20] = system: LOX IMVI melanoma; settings: 10 µM

Measured: growth

C/C(=N\N=C1/C(=O)Nc2ccccc21)c1ccc2c(c1)Nc1ccccc1S2
inactive: [1] 53.2% | [2] 31.8% | [3] 35.5% | [4] 39% | [5] 96.1% | [6] 55.3% | [7] 57.8% | [8] 71.7% | [9] 27.5% | [10] 65% | [11] 48.6% | [12] 71.5% | [13] 44% | [14] 64.5% | [15] 60.1% | [16] 63.6% | [17] 42% | [18] 40.5% | [19] 75%

Clc1cccc(-c2ccc(OCCCN3CCN(c4ccncc4)CC3)cc2)c1
active: [2] -50.3% | [3] -87% | [4] -83.4% | [5] -67.1% | [7] -80.8% | [8] -81.2% | [10] -64.8% | [11] -69.8% | [12] -57.5% | [15] -73.6% | [16] -8.32% | [17] -98% | [18] -74.3% | [20] -94.9% | [19] -68.5%
inactive: [1] 35.2% | [6] 33.1% | [9] 25.1% | [13] 42.8%

C#C[C@]1(O)CC[C@H]2[C@@H]3CC=C4c5sc(-c6ccc([N+](=O)[O-])cc6)nc5CC[C@]4(C)[C@H]3CC[C@@]21C
active: [1] 6.96% | [2] 5.27% | [3] -28.9% | [4] -23.5% | [5] -21.7% | [7] -41.3% | [8] -49% | [10] -53.7% | [11] -41.4% | [12] -80.4% | [15] 0.123% | [16] 1.72% | [20] -59.9% | [19] -44.8%
inactive: [6] 44.5% | [9] 32.7% | [13] 93.7% | [14] 34.5% | [17] 23%

CC(C)Sc1nc(NCCc2c[nH]c3ccccc23)c(C#N)c(-c2ccccc2)n1
active: [2] 8.87% | [4] -17.3% | [5] -27.6% | [7] -14.3% | [11] -19.9% | [12] -30.6% | [17] -6.58% | [20] -68.7%
inactive: [1] 42.5% | [3] 55.8% | [6] 45% | [8] 40.8% | [9] 86.4% | [10] 42.7% | [13] 60.6% | [15] 15.5% | [16] 12.6% | [18] 79.4% | [19] 81.5%

COc1ccc(-c2c(Nn3cnnn3)no[n+]2[O-])cc1
inactive: [1] 63.1% | [2] 30.2% | [3] 62.2% | [4] 38.8% | [5] 42.5% | [6] 66.3% | [7] 51.6% | [8] 56.3% | [9] 71.8% | [10] 59.9% | [11] 31.3% | [12] 39.4% | [13] 29.6% | [14] 71% | [15] 55.4% | [16] 59.4% | [17] 75.7% | [18] 47.5% | [19] 85.5%

O=C(COc1ccc(NC(=O)Nc2ccccc2)cc1)N=Nc1c(O)[nH]c2ccc([N+](=O)[O-])cc12
inactive: [1] 33.9% | [2] 10.5% | [5] 33.5% | [6] 46.7% | [7] 70.3% | [9] 27.3% | [11] 103% | [17] 28.4% | [18] 16%
active: [3] -62.7% | [4] -42.3% | [8] -70.5% | [10] 8.59% | [12] 6.92% | [13] 7.51% | [14] 0.584% | [15] -72.8% | [16] 2.22% | [19] -43.9%

C#C[C@]1(O)CC[C@H]2[C@@H]3CC=C4c5sc(-c6ccc(O)c(O)c6)nc5CC[C@]4(C)[C@H]3CC[C@@]21C
active: [1] -49.4% | [2] -51.3% | [3] -84% | [4] -77.8% | [5] -90.2% | [6] -76.7% | [7] -94.2% | [8] -93.2% | [9] -81.7% | [10] -87.7% | [11] -82.2% | [12] -80.2% | [13] -81.4% | [14] -89.4% | [15] -94.3% | [16] -58.9% | [17] -98.4% | [18] -74.7% | [19] -80.3%

Cc1cc2nc3c([nH]c2cc1C)c1ccc(=O)cc1n3CCN(C)C
active: [2] 9.48%
inactive: [1] 28.8% | [3] 27.2% | [4] 38.7% | [5] 57.8% | [6] 61% | [7] 27% | [8] 26.4% | [9] 64% | [10] 43.8% | [11] 19.3% | [12] 23.4% | [13] 63.2% | [14] 38.2% | [15] 40% | [17] 41.5% | [19] 51.4%

COc1cc(C2CC(c3cc(OC)c(OC)c(OC)c3)=NN2C(C)=O)ccc1OCc1ccc(F)cc1 (stereo not given)
inactive: [1] 70.6% | [2] 28% | [3] 81.8% | [4] 61% | [5] 73.7% | [6] 72% | [7] 37.7% | [8] 61.9% | [9] 68.6% | [10] 59.9% | [11] 42.5% | [12] 28.1% | [13] 79.5% | [14] 60.9% | [15] 59.9% | [16] 27.7% | [17] 29.7% | [18] 52% | [19] 73.2%

O=C(COc1ccc(NC(=O)Nc2ccc(Cl)c(Cl)c2)cc1)N=Nc1c(O)[nH]c2ccc([N+](=O)[O-])cc12
active: [8] 1.4%
inactive: [1] 64.8% | [2] 25.1% | [3] 77.9% | [4] 37% | [5] 75.4% | [6] 84.3% | [7] 53.1% | [9] 67.6% | [10] 34.4% | [11] 88.5% | [12] 81.6% | [13] 66.2% | [14] 67% | [15] 19.4% | [16] 71.6% | [17] 90.7% | [18] 85.6% | [19] 57.6%

CCCCc1c(Nn2cnnn2)no[n+]1[O-]
inactive: [1] 56.2% | [2] 28.2% | [3] 68.7% | [4] 49.3% | [5] 39.5% | [6] 82.2% | [7] 56.9% | [8] 57% | [9] 68.5% | [10] 68.1% | [11] 32.8% | [12] 59.5% | [13] 48.9% | [14] 72.3% | [15] 51.3% | [16] 58.1% | [17] 80.6% | [18] 52.4% | [19] 73%

C/C(=N\N=C\c1cc([N+](=O)[O-])ccc1Cl)c1ccc2c(c1)Nc1ccccc1S2
active: [7] -28% | [13] 5.46% | [15] 7.09%
inactive: [1] 84.2% | [2] 57.1% | [3] 74.2% | [4] 49.9% | [5] 62.8% | [6] 80.4% | [8] 58.1% | [9] 81.5% | [10] 88.2% | [11] 72.4% | [12] 72.2% | [14] 51.6% | [16] 82.4% | [17] 78.6% | [18] 69.6% | [19] 90.7%

CCOc1ccc(C(=O)NC(=S)Nc2ccc(S(N)(=O)=O)cc2)cc1
inactive: [1] 105% [100 µM] | [2] 98.1% [100 µM] | [3] 87.6% [100 µM] | [4] 102% [100 µM] | [5] 102% [100 µM] | [6] 102% [100 µM] | [7] 104% [100 µM] | [8] 91.7% [100 µM] | [9] 90.6% [100 µM] | [10] 102% [100 µM] | [11] 111% [100 µM] | [12] 98.1% [100 µM] | [13] 76.9% [100 µM] | [14] 104% [100 µM] | [15] 96.7% [100 µM] | [16] 92.1% [100 µM] | [17] 88.1% [100 µM] | [18] 94.8% [100 µM] | [19] 107% [100 µM]

COc1cc(OC)c2c3nc4cc(C)c(C)cc4nc3n(CCN(C)C)c2c1
active: [2] 1.64% | [3] -36.1% | [5] -18.4% | [8] -83.5% | [11] -27.9%
inactive: [1] 60.4% | [4] 38% | [6] 86.2% | [7] 53.7% | [9] 101% | [10] 47.9% | [12] 49.9% | [13] 78.3% | [14] 70.5% | [15] 87.7% | [17] 69.8% | [18] 99.1% | [19] 66.5%

Cc1cc2nc3c4ccccc4n(CC4=NCCN4)c3nc2cc1C
inactive: [6] 40.7% | [13] 25.1% | [14] 15.8%
active: [1] 2.14% | [2] -13.1% | [3] -92.7% | [4] -43.2% | [5] -67.2% | [7] -74.8% | [8] -94.2% | [9] -44.4% | [10] -79.2% | [11] 0.357% | [12] -74.3% | [15] -72.5% | [17] -91.7% | [18] -91.2% | [19] -93.5%

COC(=O)/C=C/c1cccc2c1C(=O)NC(C)(c1cc3cc4ccccc4cc3oc1=O)N2 (stereo not given)
inactive: [1] 46.1% | [2] 46.7% | [3] 19.6% | [4] 28.5% | [6] 42.8% | [7] 75.3% | [8] 44.7% | [9] 77.8% | [10] 55.9% | [11] 54.6% | [12] 32.9% | [13] 61.8% | [14] 49.7% | [15] 43.8% | [16] 38.9% | [17] 79.5% | [19] 58%
active: [5] -0.792% | [20] 6.32%
